# From paper PMC7862700, “An all-to-all approach to the identification of sequence-specific readers for epigenetic DNA modifications on cytosine”
# Key:
# Experiment in all cases: DAPPL (digital affinity profiling via proximity ligation, sequencing); 10 mM Tris-HCl pH 7.5, 50 mM NaCl, 1 mM DTT, 4% glycerol, room temperature, 30 min; GST-TFs on glutathione beads, 16-mer random dsDNA library, 0.1% formaldehyde crosslink after washing; high values mean tight binding
# FLI1 = biological target: T1, FLI1 (Homo sapiens, UniProt Q01543 1-452); settings: protein: recombinant; tags: N-terminal GST; dsDNA, one strand shown
# T1 sequence: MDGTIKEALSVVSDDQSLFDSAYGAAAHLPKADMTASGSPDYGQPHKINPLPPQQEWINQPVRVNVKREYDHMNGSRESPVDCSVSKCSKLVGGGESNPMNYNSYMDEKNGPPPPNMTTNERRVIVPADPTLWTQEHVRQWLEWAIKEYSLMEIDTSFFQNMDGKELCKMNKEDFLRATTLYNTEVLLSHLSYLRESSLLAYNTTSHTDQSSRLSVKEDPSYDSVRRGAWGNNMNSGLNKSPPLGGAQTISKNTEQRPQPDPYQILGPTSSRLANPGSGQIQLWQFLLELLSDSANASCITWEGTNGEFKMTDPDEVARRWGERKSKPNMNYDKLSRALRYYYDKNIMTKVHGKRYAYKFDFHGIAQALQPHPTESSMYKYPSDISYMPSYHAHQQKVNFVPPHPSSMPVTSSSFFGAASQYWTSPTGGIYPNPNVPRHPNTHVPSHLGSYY
# Method in brief: (§1)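 Beads coated with glutathione captured GST-fused human transcription factors that had been expressed in yeast, and the factors were then given DNA barcodes and pooled with a tag-only sample. The pools were incubated with 200 nmole of a random double-stranded 16-mer DNA library in Tris/NaCl/DTT/glycerol buffer for 30 min at room temperature, washed, crosslinked with 0.1% formaldehyde and proximity-ligated with BsaI/T4 ligase at 37 °C for 1 h. PCR amplification and Illumina NextSeq500 sequencing came last. Binding signal is each hexamer's read frequency for a factor divided by its frequency for the tag-only sample.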
# ELK1 = biological target: T2, ELK1 (Homo sapiens, UniProt P19419 1-428); settings: protein: recombinant; tags: N-terminal GST; dsDNA, one strand shown
# T2 sequence: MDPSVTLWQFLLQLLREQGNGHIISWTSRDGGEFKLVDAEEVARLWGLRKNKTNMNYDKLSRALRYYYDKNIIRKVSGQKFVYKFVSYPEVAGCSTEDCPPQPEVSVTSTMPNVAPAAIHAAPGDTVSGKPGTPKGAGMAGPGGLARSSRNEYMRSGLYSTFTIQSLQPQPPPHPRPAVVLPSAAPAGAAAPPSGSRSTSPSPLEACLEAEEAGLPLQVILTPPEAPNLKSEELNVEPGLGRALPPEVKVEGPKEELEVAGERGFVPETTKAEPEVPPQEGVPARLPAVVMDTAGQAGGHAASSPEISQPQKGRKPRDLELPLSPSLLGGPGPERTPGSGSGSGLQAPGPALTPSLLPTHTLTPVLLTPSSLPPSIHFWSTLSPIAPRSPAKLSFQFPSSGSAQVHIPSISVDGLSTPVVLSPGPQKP
# Method in brief: as §1
# GABPA = biological target: T3, GABPA (Homo sapiens, UniProt Q06546 1-454); settings: protein: recombinant; tags: N-terminal GST; dsDNA, one strand shown
# T3 sequence: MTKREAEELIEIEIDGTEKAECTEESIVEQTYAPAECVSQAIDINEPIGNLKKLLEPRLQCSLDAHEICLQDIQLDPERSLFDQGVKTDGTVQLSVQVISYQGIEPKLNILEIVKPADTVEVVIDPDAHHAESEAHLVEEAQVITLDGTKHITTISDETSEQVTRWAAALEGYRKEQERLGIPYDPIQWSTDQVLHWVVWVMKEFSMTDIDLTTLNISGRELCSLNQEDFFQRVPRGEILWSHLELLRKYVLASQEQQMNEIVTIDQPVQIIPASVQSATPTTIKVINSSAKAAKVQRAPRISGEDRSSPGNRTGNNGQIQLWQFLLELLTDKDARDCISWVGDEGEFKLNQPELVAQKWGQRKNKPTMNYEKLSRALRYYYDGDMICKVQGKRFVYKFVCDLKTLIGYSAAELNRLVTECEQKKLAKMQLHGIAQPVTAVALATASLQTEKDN
# Method in brief: as §1
# ERG = biological target: T4, ERG (Homo sapiens, UniProt P11308 1-479); settings: protein: recombinant; tags: N-terminal GST; dsDNA, one strand shown
# T4 sequence: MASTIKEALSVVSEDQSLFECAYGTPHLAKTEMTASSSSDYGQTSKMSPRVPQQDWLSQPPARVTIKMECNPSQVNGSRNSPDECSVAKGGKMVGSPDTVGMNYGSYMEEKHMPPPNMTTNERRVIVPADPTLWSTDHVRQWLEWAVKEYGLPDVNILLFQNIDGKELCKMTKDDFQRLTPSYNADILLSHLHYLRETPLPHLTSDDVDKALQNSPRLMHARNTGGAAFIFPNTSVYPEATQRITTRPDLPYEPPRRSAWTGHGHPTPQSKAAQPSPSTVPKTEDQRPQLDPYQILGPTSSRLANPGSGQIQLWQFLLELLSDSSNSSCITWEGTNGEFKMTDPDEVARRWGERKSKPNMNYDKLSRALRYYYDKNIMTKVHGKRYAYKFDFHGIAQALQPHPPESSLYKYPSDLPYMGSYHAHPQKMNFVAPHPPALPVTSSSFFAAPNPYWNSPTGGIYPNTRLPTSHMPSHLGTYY
# Method in brief: as §1
# ELF1 = ELF1 (Homo sapiens, UniProt P32519 1-619); settings: protein: recombinant; tags: N-terminal GST; dsDNA, one strand shown
# Chain of ELF1 (P32519 whole entry): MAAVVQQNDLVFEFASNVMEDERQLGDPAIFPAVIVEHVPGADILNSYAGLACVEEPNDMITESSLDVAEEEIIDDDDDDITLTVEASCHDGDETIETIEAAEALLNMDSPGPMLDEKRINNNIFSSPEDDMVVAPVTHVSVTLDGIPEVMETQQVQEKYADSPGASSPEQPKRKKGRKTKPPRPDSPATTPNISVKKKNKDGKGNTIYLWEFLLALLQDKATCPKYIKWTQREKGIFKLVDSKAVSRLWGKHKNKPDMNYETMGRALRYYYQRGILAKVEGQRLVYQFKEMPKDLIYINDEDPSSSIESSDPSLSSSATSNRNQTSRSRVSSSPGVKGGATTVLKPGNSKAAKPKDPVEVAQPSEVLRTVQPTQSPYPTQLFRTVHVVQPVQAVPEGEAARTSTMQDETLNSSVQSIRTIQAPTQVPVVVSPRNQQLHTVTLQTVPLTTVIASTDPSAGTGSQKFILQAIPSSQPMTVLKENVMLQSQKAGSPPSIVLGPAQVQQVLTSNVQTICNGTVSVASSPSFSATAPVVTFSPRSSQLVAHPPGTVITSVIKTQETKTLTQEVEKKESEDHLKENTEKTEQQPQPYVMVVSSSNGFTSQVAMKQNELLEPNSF
# Method in brief: as §1
# EHF = biological target: T5, EHF (Homo sapiens, UniProt Q9NZC4 1-300); settings: protein: recombinant; tags: N-terminal GST; dsDNA, one strand shown
# T5 sequence: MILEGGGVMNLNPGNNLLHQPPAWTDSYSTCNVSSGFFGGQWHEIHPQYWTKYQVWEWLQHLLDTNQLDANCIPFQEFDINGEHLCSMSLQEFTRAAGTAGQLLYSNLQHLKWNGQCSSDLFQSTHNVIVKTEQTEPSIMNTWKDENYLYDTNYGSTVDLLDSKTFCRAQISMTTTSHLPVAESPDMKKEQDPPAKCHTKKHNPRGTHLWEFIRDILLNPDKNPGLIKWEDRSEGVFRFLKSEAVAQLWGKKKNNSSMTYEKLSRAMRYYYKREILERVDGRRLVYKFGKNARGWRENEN
# Method in brief: as §1
# SPIB = SPIB (Homo sapiens, UniProt Q01892 1-262); settings: protein: recombinant; tags: N-terminal GST; dsDNA, one strand shown
# Chain of SPIB (Q01892 whole entry): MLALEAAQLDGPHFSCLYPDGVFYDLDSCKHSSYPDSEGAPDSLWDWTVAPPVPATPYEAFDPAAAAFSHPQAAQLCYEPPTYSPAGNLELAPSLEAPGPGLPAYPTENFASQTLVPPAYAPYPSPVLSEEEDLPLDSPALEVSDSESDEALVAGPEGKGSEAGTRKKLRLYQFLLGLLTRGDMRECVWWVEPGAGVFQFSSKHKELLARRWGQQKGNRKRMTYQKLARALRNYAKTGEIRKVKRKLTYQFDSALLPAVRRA
# Method in brief: as §1
# ELK3 = biological target: T6, ELK3 (Homo sapiens, UniProt P41970 1-407); settings: protein: recombinant; tags: N-terminal GST; dsDNA, one strand shown
# T6 sequence: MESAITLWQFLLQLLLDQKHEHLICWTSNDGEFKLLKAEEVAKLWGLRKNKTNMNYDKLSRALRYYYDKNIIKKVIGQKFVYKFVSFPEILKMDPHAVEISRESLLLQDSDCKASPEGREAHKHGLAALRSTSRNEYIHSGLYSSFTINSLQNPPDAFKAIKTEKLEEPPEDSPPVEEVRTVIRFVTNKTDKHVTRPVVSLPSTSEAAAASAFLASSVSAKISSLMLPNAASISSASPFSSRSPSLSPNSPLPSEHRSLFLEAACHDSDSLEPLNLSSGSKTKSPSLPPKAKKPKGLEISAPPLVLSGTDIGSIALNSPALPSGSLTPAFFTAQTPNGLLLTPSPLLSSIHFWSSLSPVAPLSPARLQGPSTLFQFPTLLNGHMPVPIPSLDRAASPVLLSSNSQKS
# Method in brief: as §1
# FEV = biological target: T7, FEV (Homo sapiens, UniProt Q99581 1-238); settings: protein: recombinant; tags: N-terminal GST; dsDNA, one strand shown
# T7 sequence: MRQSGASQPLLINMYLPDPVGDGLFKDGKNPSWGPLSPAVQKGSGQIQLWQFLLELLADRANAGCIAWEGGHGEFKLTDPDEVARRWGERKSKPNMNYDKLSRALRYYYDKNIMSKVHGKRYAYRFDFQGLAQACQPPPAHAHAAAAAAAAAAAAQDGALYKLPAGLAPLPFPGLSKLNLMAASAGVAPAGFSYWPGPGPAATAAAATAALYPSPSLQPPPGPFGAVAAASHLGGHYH
# Method in brief: as §1
# ETV5 = ETV5 (Homo sapiens, UniProt P41161 1-510); settings: protein: recombinant; tags: N-terminal GST; dsDNA, one strand shown
# Chain of ETV5 (P41161 whole entry): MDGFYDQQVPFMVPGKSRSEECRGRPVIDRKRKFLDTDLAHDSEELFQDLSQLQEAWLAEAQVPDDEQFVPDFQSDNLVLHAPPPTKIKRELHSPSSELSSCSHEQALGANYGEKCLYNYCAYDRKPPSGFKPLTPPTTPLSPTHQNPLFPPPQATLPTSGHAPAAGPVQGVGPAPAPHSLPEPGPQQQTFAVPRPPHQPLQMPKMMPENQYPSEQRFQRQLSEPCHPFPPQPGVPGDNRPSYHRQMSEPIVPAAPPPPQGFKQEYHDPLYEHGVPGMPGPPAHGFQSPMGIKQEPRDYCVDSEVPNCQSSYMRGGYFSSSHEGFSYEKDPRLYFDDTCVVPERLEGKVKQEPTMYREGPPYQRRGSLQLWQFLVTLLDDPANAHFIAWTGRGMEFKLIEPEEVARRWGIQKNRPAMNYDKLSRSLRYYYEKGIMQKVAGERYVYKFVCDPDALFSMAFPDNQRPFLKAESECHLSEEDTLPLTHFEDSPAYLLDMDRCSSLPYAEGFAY
# Method in brief: as §1
# HSF1 = HSF1 (Homo sapiens, UniProt Q00613 1-529); settings: protein: recombinant; tags: N-terminal GST; chain copies: 3; dsDNA, one strand shown
# Chain of HSF1 (Q00613 whole entry): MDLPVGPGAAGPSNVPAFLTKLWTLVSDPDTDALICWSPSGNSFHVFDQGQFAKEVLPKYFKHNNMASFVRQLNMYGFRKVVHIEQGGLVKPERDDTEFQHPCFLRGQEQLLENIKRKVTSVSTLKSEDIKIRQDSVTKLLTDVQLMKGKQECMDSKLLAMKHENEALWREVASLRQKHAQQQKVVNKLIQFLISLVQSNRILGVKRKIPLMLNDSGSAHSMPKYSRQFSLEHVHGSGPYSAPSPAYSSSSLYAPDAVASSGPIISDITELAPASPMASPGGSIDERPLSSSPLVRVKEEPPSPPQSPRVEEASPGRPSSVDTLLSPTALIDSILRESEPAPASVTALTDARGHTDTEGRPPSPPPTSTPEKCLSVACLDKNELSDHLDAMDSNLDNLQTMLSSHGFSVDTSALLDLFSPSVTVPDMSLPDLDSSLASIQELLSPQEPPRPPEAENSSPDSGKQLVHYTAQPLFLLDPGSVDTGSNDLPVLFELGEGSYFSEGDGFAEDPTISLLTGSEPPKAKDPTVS
# Method in brief: as §1
# SPIC = biological target: T8, SPIC (Homo sapiens, UniProt Q8N5J4 1-248); settings: protein: recombinant; tags: N-terminal GST; dsDNA, one strand shown
# T8 sequence: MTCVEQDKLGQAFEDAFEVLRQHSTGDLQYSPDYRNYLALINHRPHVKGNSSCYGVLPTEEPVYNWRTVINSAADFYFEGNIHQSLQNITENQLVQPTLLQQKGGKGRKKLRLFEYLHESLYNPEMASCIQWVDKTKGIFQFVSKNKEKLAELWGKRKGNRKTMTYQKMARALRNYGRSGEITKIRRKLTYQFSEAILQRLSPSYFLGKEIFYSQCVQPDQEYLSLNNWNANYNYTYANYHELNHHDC
# Method in brief: as §1
# ELK4 = biological target: T9, ELK4 (Homo sapiens, UniProt P28324-2 1-405); settings: protein: recombinant; tags: N-terminal GST; dsDNA, one strand shown
# T9 sequence: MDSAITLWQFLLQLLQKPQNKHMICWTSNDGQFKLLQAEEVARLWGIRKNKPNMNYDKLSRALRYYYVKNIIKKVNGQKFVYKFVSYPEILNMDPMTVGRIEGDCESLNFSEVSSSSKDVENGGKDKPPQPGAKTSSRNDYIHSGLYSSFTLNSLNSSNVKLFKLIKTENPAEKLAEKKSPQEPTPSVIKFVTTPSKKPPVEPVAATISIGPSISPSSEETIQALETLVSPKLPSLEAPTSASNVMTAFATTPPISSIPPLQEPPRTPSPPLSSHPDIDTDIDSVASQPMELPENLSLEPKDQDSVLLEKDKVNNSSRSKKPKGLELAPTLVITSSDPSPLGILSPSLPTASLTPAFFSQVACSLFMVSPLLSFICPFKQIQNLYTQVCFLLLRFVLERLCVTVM
# Method in brief: as §1
# ETV2 = biological target: T10, ETV2 (Homo sapiens, UniProt O00321 1-342); settings: protein: recombinant; tags: N-terminal GST; dsDNA, one strand shown
# T10 sequence: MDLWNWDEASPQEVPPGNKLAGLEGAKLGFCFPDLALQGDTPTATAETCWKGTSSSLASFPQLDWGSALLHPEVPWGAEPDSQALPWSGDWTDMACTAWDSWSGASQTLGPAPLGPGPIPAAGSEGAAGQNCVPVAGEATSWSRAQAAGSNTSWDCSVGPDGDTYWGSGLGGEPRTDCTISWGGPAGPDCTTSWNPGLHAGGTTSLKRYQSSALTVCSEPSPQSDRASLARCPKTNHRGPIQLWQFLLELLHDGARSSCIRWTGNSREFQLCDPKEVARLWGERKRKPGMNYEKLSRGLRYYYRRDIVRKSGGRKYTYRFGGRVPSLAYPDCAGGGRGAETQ
# Method in brief: as §1
# ELF3 = biological target: T11, ELF3 (Homo sapiens, UniProt P78545 1-371); settings: protein: recombinant; tags: N-terminal GST; dsDNA, one strand shown
# T11 sequence: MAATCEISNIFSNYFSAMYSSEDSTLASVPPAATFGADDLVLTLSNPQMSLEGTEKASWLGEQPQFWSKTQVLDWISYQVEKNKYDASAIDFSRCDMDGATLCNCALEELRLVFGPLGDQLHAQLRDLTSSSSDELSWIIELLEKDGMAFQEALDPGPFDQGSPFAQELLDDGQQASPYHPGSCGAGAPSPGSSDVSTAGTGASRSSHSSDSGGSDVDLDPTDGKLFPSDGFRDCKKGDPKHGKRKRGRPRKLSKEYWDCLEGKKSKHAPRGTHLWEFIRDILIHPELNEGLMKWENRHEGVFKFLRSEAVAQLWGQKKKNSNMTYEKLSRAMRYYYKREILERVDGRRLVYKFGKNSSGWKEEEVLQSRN
# Method in brief: as §1
# ETV1 = ETV1 (Homo sapiens, UniProt P50549 1-477); settings: protein: recombinant; tags: N-terminal GST; dsDNA, one strand shown
# Chain of ETV1 (P50549 whole entry): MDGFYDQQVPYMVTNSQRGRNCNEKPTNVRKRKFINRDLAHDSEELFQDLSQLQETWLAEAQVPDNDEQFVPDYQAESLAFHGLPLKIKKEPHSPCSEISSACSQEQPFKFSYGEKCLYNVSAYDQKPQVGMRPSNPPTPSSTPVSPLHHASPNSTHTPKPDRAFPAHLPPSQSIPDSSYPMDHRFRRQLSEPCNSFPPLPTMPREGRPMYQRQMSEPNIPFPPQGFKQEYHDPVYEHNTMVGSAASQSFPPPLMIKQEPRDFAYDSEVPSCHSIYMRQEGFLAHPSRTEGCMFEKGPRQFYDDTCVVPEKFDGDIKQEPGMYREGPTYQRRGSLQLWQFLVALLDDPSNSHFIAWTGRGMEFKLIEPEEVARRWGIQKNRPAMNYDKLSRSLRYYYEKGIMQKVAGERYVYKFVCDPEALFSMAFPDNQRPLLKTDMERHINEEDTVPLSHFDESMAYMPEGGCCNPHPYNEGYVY
# Method in brief: as §1
sequence,measurement,setting,value
TCGCGC,binding signal,FLI1,"1.08 fold enrichment (6-mer frequency, TF over GST control)"
same,binding signal,ELK1,"1.04 fold enrichment (6-mer frequency, TF over GST control)"
same,binding signal,GABPA,"1.18 fold enrichment (6-mer frequency, TF over GST control)"
same,binding signal,ERG,"1.08 fold enrichment (6-mer frequency, TF over GST control)"
same,binding signal,ELF1,"1.07 fold enrichment (6-mer frequency, TF over GST control)"
same,binding signal,EHF,"1.13 fold enrichment (6-mer frequency, TF over GST control)"
same,binding signal,SPIB,"1.08 fold enrichment (6-mer frequency, TF over GST control)"
same,binding signal,ELK3,"1.03 fold enrichment (6-mer frequency, TF over GST control)"
same,binding signal,FEV,"1.03 fold enrichment (6-mer frequency, TF over GST control)"
same,binding signal,ETV5,"1.02 fold enrichment (6-mer frequency, TF over GST control)"
same,binding signal,HSF1,"1.1 fold enrichment (6-mer frequency, TF over GST control)"
same,binding signal,SPIC,"1.25 fold enrichment (6-mer frequency, TF over GST control)"
same,binding signal,ELK4,"1.03 fold enrichment (6-mer frequency, TF over GST control)"
same,binding signal,ETV2,"1.08 fold enrichment (6-mer frequency, TF over GST control)"
same,binding signal,ELF3,"1.05 fold enrichment (6-mer frequency, TF over GST control)"
same,binding signal,ETV1,"1.13 fold enrichment (6-mer frequency, TF over GST control)"
